Experiment [1] relates to NIH3T3. The experiment in a line: Cytotoxic Profiling of Annotated Libraries Using Quantitative High-Throughput Screening (AID 1296008). Further: potency means the concentration at half of the fitted maximal effect. The settings on record: Five cell lines viability, CellTiter-Glo ATP luminescence, 48-72 h; max response: active compounds read low. In a few lines:
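Cells exposed to compounds for 48 or 72 hr at 37 degrees Celsius. Viability read as ATP-coupled luminescence with CellTiter-Glo after 10 min at room temperature.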
Background: ATP-based viability assays read luminescence as a measure of living cells.

A further experiment deals with HACAT. The experiment in a line: qHTS assay to identify novel small-molecules to repurpose for Merkel cell carcinoma treatment (AID 1296009). The settings on record: MCC and control cell lines, CellTiter-Glo viability, 72 h; at 44.8 µM (top of the series) unless noted. In a few lines: (§1)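 Cells were incubated with compound for 72 hr at 37 degree celsius before CellTiter-Glo addition. Luminescence was normalized with no-cell wells as full cytotoxicity and DMSO as baseline.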
Background: In qHTS, concentration-response curves come from the screen itself.

The subject of another experiment is HEK293T. The description is as above. Particulars: MCC and control cell lines, CellTiter-Glo viability, 72 h; at 44.8 µM (top of the series). In a few lines:
as §1

The next experiment deals with MCC-13. Described as above. Particulars: MCC and control cell lines, CellTiter-Glo viability, 72 h; series mostly up to 46 µM. In a few lines:
as §1

For a further experiment, the system named is MCC-26. The description is as above. Particulars: MCC and control cell lines, CellTiter-Glo viability, 72 h; series mostly up to 46 µM. In a few lines:
as §1

The subject of the next experiment is MKL-1. The experiment is described as above. The settings on record: MCC and control cell lines, CellTiter-Glo viability, 72 h; series mostly up to 46 µM. In a few lines: as §1
The next experiment relates to MKL-2. The description is as above. The settings on record: MCC and control cell lines, CellTiter-Glo viability, 72 h; series mostly up to 46 µM. In a few lines:
as §1

The subject of another experiment is UISO. The experiment is described as above. Particulars: MCC and control cell lines, CellTiter-Glo viability, 72 h; series mostly up to 46 µM. An outline of the steps:
as §1

In the next experiment the test system is WaGa. The experiment is described as above. The settings on record: MCC and control cell lines, CellTiter-Glo viability, 72 h; series mostly up to 46 µM. In a few lines: as §1
Experiment [2] has as its system NIH3T3. The description is as above. The settings on record: MCC and control cell lines, CellTiter-Glo viability, 72 h; at 44.8 µM (top of the series) unless noted. In a few lines:
as §1

“And” between values parts separate entries of the source, which are not always exact repeats. Equal entries are not always repeated. Results filed as inconclusive are left out. Values without a mark were called inactive. The source made the active and inactive calls. The call rests on the fitted dose curve; in most records, active means well fitted inhibition curve with a large enough effect; inconclusive means small, poorly fitted or top-dose-only effect; inactive means flat fitted curve, though single readings scatter.
Further: nearly all actives have a fitted effect of over 60% in size.
On the % scale 0 is the no-effect control and ±100 the full control effect.

On to `C[N+]1(C)[C@@H]2CC(OC(=O)[C@H](CO)c3ccccc3)C[C@H]1[C@H]1O[C@@H]12` (some centres not stated), for which the max response with NIH3T3 [1] is -3.27%. In addition, the molecule was classed as inactive with HACAT and with HEK293T. Also, the Potency result with MCC-13, with MCC-26, in the experiment with MKL-1, in the experiment with MKL-2, with UISO and in the experiment with WaGa was “inactive” in each case.
Turning to `Cn1c(N2CCCCS2(=O)=O)nc(C(=O)NCc2ccc(F)cc2)c(O)c1=O`, the max response in the experiment with NIH3T3 [1] is -0.0051%. Moreover, the result in the experiment on NIH3T3 [1], in the experiment with HACAT and in the experiment on NIH3T3 [2] was inactive. The Potency result with MCC-13, in the experiment with MCC-26, in the experiment with MKL-1, with MKL-2, in the experiment on UISO and in the experiment with WaGa was “inactive” in each case.
Consider `Cc1ccc(Nc2cc(-c3cccc(N4C(=O)c5ccccc5C4=O)c3)ncn2)cc1NS(C)(=O)=O`, for which the max response in the experiment with NIH3T3 [1] is -7.13%. The molecule was called inactive in the experiment with NIH3T3 [1], in the experiment with HACAT and with NIH3T3 [2]. For the same molecule, the Potency result with MCC-13, in the experiment with MCC-26, with MKL-1, with MKL-2, in the experiment on UISO and with WaGa was “inactive” throughout.
Consider `CC(C)C(=O)Oc1ccc(CO)cc1[C@H](CCN(C(C)C)C(C)C)c1ccccc1`, for which the max response in the experiment on NIH3T3 [1] was -3.14%. The call with NIH3T3 [1], in the experiment on HACAT and with NIH3T3 [2] was inactive. In addition, the Potency result in the experiment with MCC-13, with MCC-26, in the experiment with MKL-1, in the experiment with MKL-2, with UISO and in the experiment with WaGa was “inactive” throughout.
In the case of `C=C1C(=O)OC(CCCCCCCC)C1C(=O)O` (configuration not stated), the max response in the experiment with NIH3T3 [1] was 2.38%. The call in the experiment on HACAT and with HEK293T was inactive. The Potency result with MCC-13, in the experiment with MCC-26, with MKL-1, in the experiment on MKL-2, in the experiment on UISO and in the experiment on WaGa was “inactive” each time.
For `COc1ccccc1N1CCN(CCCNc2cc(=O)n(C)c(=O)n2C)CC1`, the outcome in the experiment on NIH3T3 [1], with HACAT, in the experiment on HEK293T and in the experiment with NIH3T3 [2] was inactive. In addition, the Potency entry with MCC-13, in the experiment on MKL-1, in the experiment with MKL-2, with UISO and in the experiment on WaGa was “inactive” throughout.
As to `O=C(O)C=Cc1ccc(O)c(O)c1`, in the experiment on NIH3T3 [1], the max response was -24.2%.
With `CCn1cc(C(=O)O)c(=O)c2ccc(C)nc21`, the max response in the experiment with NIH3T3 [1] was -10.7% and -7.98%. Besides, the outcome in the experiment on HACAT and in the experiment on HEK293T was inactive. Moreover, the Potency result in the experiment on MCC-13, in the experiment with MCC-26, in the experiment on MKL-1, with MKL-2, in the experiment with UISO and in the experiment on WaGa was “inactive” throughout.
As for `N[C@H](CSC(c1ccccc1)(c1ccccc1)c1ccccc1)C(=O)O`, the Potency in the experiment on NIH3T3 [1] was 26.4 µM (active). The outcome with HACAT was inactive.
Take `Cc1cnc(C(=O)O)c[n+]1[O-]`: the max response in the experiment with NIH3T3 [1] is -3.95%. In addition, the outcome in the experiment on HACAT and in the experiment with HEK293T was inactive. Also, the Potency result in the experiment with MCC-13, with MCC-26, in the experiment with MKL-1, in the experiment on UISO and in the experiment with WaGa was “inactive” each time.
In the case of `NCCS`, the max response in the experiment on NIH3T3 [1] is 4.3%. Also, the molecule was classed as inactive with HACAT and in the experiment with HEK293T. Moreover, the Potency entry with MCC-13, with MCC-26, with MKL-1, in the experiment with MKL-2, with UISO and with WaGa was “inactive” in each case.
In the case of `CC=CC(=O)N(CC)c1ccccc1C`, the max response with NIH3T3 [1] is 3.96%. Further, the result with HACAT and with HEK293T was inactive. Also, the Potency result in the experiment with MCC-13, in the experiment with MCC-26, in the experiment with MKL-1, with MKL-2 and with UISO was “inactive” in each case.
`OC[C@@H](O)[C@H](O)[C@H](O)[C@@H](O)CO`: the result in the experiment on NIH3T3 [1], in the experiment on HACAT, in the experiment with HEK293T and with NIH3T3 [2] was inactive. The Potency entry in the experiment on MCC-13, with MCC-26, in the experiment with MKL-1, with MKL-2, in the experiment with UISO and in the experiment with WaGa was “inactive” in each case.
Take `CC(=O)c1ccc(S(=O)(=O)NC(=O)NC2CCCCC2)cc1`: the max response with NIH3T3 [1] was -3.55%. Moreover, the molecule was called inactive in the experiment with HACAT and in the experiment on HEK293T. Also, the Potency entry with MCC-13, in the experiment with MCC-26, with MKL-1, with MKL-2, in the experiment with UISO and in the experiment on WaGa was “inactive” in each case.
On to `COc1cc2ncnc(-n3nc(-c4ccccn4)nc3N)c2cc1OC`, for which, in the experiment on NIH3T3 [1], the max response is 0.54% and -22.1%. The result with HACAT and in the experiment with HEK293T was inactive. The Potency result in the experiment with MCC-13, with MCC-26, with MKL-1, in the experiment on MKL-2 and with WaGa was “inactive” in each case.
`CCOC(=O)C1=C(N)Oc2ccc(Br)cc2C1C(C#N)C(=O)OCC` (configuration not stated): in the experiment with NIH3T3 [1], the max response was 0.0498% and 4.88%. The outcome in the experiment with NIH3T3 [1], in the experiment with HACAT, in the experiment on HEK293T and with NIH3T3 [2] was inactive. The Potency entry in the experiment with MCC-13, in the experiment on MCC-26, with MKL-1, in the experiment with MKL-2, in the experiment on UISO and in the experiment on WaGa was “inactive” throughout.
Regarding `CC(=O)O[C@]1(C(C)=O)CC[C@@H]2[C@@H]3C[C@H](C)C4=CC(=O)CC[C@]4(C)[C@H]3CC[C@@]21C`, the max response in the experiment on NIH3T3 [1] is -6.3%. Besides, the call in the experiment with HACAT and in the experiment on HEK293T was inactive. Besides, the Potency entry with MCC-13, in the experiment with MCC-26 and with UISO was “inactive” throughout.
`COC(=O)[C@@H]1[C@H]2C[C@H]3c4[nH]c5ccccc5c4CCN3C[C@@H]2CC[C@@H]1O`: the max response with NIH3T3 [1] was -5.76%. Besides, the call in the experiment with NIH3T3 [1], in the experiment on HACAT and in the experiment on NIH3T3 [2] was inactive. Further, the Potency result with MCC-13, in the experiment on MCC-26, in the experiment on MKL-1, in the experiment on MKL-2, in the experiment on UISO and in the experiment on WaGa was “inactive” each time.
Regarding `O=c1ccn([C@@H]2O[C@H](CO)[C@H](O)[C@H]2O)c(=O)[nH]1`, in the experiment with NIH3T3 [1], the max response was -5.13%. Besides, the molecule was classed as inactive with HACAT and with HEK293T. Moreover, the Potency entry with MCC-13, in the experiment with MCC-26, in the experiment with MKL-1, with MKL-2, in the experiment on UISO and in the experiment on WaGa was “inactive” in each case.
As for `O=C1NCC2(CCN(CCc3ccccc3)CC2)O1`, the call with NIH3T3 [1], in the experiment with HACAT, with HEK293T and with NIH3T3 [2] was inactive. In addition, the Potency result in the experiment on MCC-13, in the experiment on MCC-26, in the experiment with MKL-1, in the experiment with MKL-2, in the experiment on UISO and in the experiment with WaGa was “inactive” throughout.
As to `CCN(CC)CCNC(=O)c1ccc(N)cc1`, the outcome in the experiment on NIH3T3 [1], in the experiment on HEK293T and with NIH3T3 [2] was inactive. The outcome with HACAT was “inactive; activator”. Also, the Potency result with MCC-13, in the experiment on MCC-26, in the experiment on MKL-1, in the experiment with MKL-2, in the experiment with UISO and in the experiment with WaGa was “inactive” each time.
